{"source": "the supplement of paper PMC7380943", "data": [{"system": "CLZ3 (HCA2 human fibroblast dual HR-NHEJ reporter)", "experiment": "HR repair efficiency (tdTomato+ cells) relative to control (log10 fold); higher = more homologous recombination", "conditions": "5 µM; doxycycline 0.5 ug/mL", "values": [{"smiles": "C[C@H]1[C@H](C)CC[C@]2(C(=O)O)CC[C@]3(C)C(=CC[C@@H]4[C@@]5(C)C[C@@H](O)[C@H](O)[C@@](C)(CO)[C@@H]5[C@H](O)C[C@]43C)[C@H]12", "note": "[Madecassic acid]", "HR repair efficiency (log10)": 0.143}, {"smiles": "COc1ccc(-c2coc3cc(O)cc(O)c3c2=O)cc1", "note": "[Biochanin A]", "HR repair efficiency (log10)": 0.0228}, {"smiles": "C=C1CCC[C@]2(C)C[C@]3(O)OC(=O)C(C)=C3C[C@@H]12", "note": "[Atractylenolide Iii]", "HR repair efficiency (log10)": 0.0542}, {"smiles": "COc1cc2ccc(=O)oc2cc1OC", "note": "[Scoparone]", "HR repair efficiency (log10)": 0.0853}, {"smiles": "COc1c2ccoc2c(OC[C@@H](O)C(C)(C)O)c2oc(=O)ccc12", "note": "[Byakangelicin]", "HR repair efficiency (log10)": -0.0476}, {"smiles": "NCCCC(=O)O", "note": "[g-Aminobutyric acid]", "HR repair efficiency (log10)": 0.0647}, {"smiles": "COc1ccc(-c2cc(=O)c3c(O)cc(O[C@@H]4O[C@H](CO[C@@H]5O[C@@H](C)[C@H](O)[C@@H](O)[C@H]5O)[C@@H](O)[C@H](O)[C@H]4O)cc3o2)cc1", "note": "[Linarin]", "HR repair efficiency (log10)": 0.00777}, {"smiles": "O=c1c(-c2ccc(O)cc2)coc2cc(O)ccc12", "note": "[Daidzein]", "HR repair efficiency (log10)": -0.15}, {"smiles": "O=c1c(O)c(-c2ccc(O)c(O)c2)oc2cc(O)ccc12", "note": "[Fisetin]", "HR repair efficiency (log10)": -0.0214}, {"smiles": "COc1ccc(-c2oc3c(CC=C(C)C)c(O[C@@H]4O[C@H](CO)[C@@H](O)[C@H](O)[C@H]4O)cc(O)c3c(=O)c2O[C@@H]2O[C@@H](C)[C@H](O)[C@@H](O)[C@H]2O)cc1", "note": "[Icarrin]", "HR repair efficiency (log10)": 0.0409}, {"smiles": "C[C@@H](CC[C@@]1(O)O[C@H]2C[C@H]3[C@@H]4CC[C@@H]5C[C@@H](O[C@@H]6O[C@H](CO)[C@H](O)[C@H](O)[C@H]6O[C@@H]6O[C@H](CO)[C@@H](O)[C@H](O)[C@H]6O)CC[C@]5(C)[C@H]4CC[C@]3(C)[C@H]2[C@@H]1C)CO[C@@H]1O[C@H](CO)[C@@H](O)[C@H](O)[C@H]1O", "note": "[Timosaponin b- II]", "HR repair efficiency (log10)": -0.131}, {"smiles": "COc1ccc2c(c1O)-c1c(O)c(OC)cc3c1[C@H](C2)[N+](C)(C)CC3", "note": "[Magnoflorine iodide]", "HR repair efficiency (log10)": -0.0243}, {"smiles": "O=C(O)Cc1c(C=CC(=O)OC(Cc2ccc(O)c(O)c2)C(=O)O)ccc(O)c1O", "note": "(stereo unspecified) [Salvianolic Acid D]", "HR repair efficiency (log10)": 0.105}, {"smiles": "C[C@@H]1C(=O)O[C@H]2C[C@@]34O[C@@H]5OC(=O)[C@H](O)[C@@]56[C@H](C(C)(C)C)[C@H](O)C(OC3=O)[C@]64[C@]21O", "note": "(stereo partly specified) [Ginkgolide J]", "HR repair efficiency (log10)": 0.076}, {"smiles": "COc1cc(CNC(=O)CCCCCCC(C)C)ccc1O", "note": "[Dihydrocapsaicin]", "HR repair efficiency (log10)": -0.256}, {"smiles": "CC1(C)CC[C@]2(C(=O)O)CCC3=C([C@@H](CCl)C[C@@H]4[C@@]5(C)C[C@H](O)[C@H](O)[C@@](C)(C(=O)O)[C@@H]5CC[C@@]34C)[C@@H]2C1", "note": "[Tenuigenin]", "HR repair efficiency (log10)": 0.0517}, {"smiles": "CC(CC(=O)C[C@@H](C)[C@H]1CC(=O)[C@@]2(C)C3=C(C(=O)[C@@H](O)[C@]12C)[C@@]1(C)CC[C@H](O)C(C)(C)[C@@H]1C[C@@H]3O)C(=O)O", "note": "(stereo partly specified) [Ganoderic Acid G]", "HR repair efficiency (log10)": 0.106}, {"smiles": "Oc1cc(O)c2c(c1)O[C@H](c1ccc(O)c(O)c1)[C@H](O)[C@H]2c1c(O)cc(O)c2c1O[C@H](c1ccc(O)c(O)c1)[C@H](O)C2", "note": "[Procyanidin B2]", "HR repair efficiency (log10)": -0.122}, {"smiles": "C=C1C[C@@]23CC[C@H]4[C@@](C)(CCC[C@@]4(C)C(=O)O[C@@H]4O[C@H](CO)[C@@H](O)[C@H](O)[C@H]4O)[C@@H]2CC[C@]1(O[C@@H]1O[C@H](CO)[C@@H](O)[C@H](O)[C@H]1O)C3", "note": "[Rubusoside]", "HR repair efficiency (log10)": 0.0779}, {"smiles": "COc1ccc2c(c1OC)CN(C)CCc1cc3c(cc1C(=O)C2)OCO3", "note": "[Allocryptopine]", "HR repair efficiency (log10)": 0.04}, {"smiles": "CC12CCC(CC1)C(C)(C)O2", "note": "[Eucalyptol]", "HR repair efficiency (log10)": 0.0216}, {"smiles": "O=C(O)/C=C/C(=O)O", "note": "[Fumaric Acid]", "HR repair efficiency (log10)": 0.136}, {"smiles": "O=C(O)C1=CO[C@@H](O[C@@H]2O[C@H](CO)[C@@H](O)[C@H](O)[C@H]2O)[C@@H]2C(CO)=CC[C@H]12", "note": "[Geniposidic acid]", "HR repair efficiency (log10)": -0.00169}, {"smiles": "COC(=O)[C@H]1O[C@@H](Oc2cc3oc(-c4ccc(O)cc4)cc(=O)c3c(O)c2O)[C@H](O)[C@@H](O)[C@@H]1O", "note": "[Scutellarin Methyl Ester]", "HR repair efficiency (log10)": -0.014}, {"smiles": "COc1ccc2ccc(=O)oc2c1CC=C(C)C", "note": "[Osthole]", "HR repair efficiency (log10)": -0.0645}, {"smiles": "COc1cc2c(cc1O)CC[n+]1cc3c(OC)c(OC)ccc3cc1-2", "note": "[Jateorrhizine]", "HR repair efficiency (log10)": -0.189}, {"smiles": "C=C1C[C@@]23CC[C@H]4[C@@](C)(CCC[C@@]4(C)C(=O)O[C@@H]4O[C@H](CO)[C@@H](O)[C@H](O)[C@H]4O)[C@@H]2CC[C@]1(O[C@@H]1O[C@H](CO)[C@@H](O)[C@H](O)[C@H]1O[C@@H]1O[C@H](CO)[C@@H](O)[C@H](O)[C@H]1O)C3", "note": "[Stevioside]", "HR repair efficiency (log10)": 0.296}, {"smiles": "O=c1ccc2ccc(O)c(O)c2o1", "note": "[Daphnetin]", "HR repair efficiency (log10)": 0.146}, {"smiles": "OC[C@H]1O[C@@H](Oc2ccc(O)cc2)[C@H](O)[C@@H](O)[C@@H]1O", "note": "[Arbutin]", "HR repair efficiency (log10)": 0.0689}, {"smiles": "COc1ccc(-c2oc3c(CC=C(C)C)c(O[C@@H]4O[C@H](CO)[C@@H](O)[C@H](O)[C@H]4O)cc(O)c3c(=O)c2O[C@@H]2O[C@@H](C)[C@H](O)[C@@H](O)[C@H]2O)cc1", "note": "[Icariine]", "HR repair efficiency (log10)": -0.0902}, {"smiles": "CC(C)=CCC/C(C)=C/CC/C(C)=C/CC/C(C)=C/CC/C(C)=C/CC/C(C)=C/CC/C(C)=C/CC/C(C)=C/CC/C(C)=C/CO", "note": "[Solanesol]", "HR repair efficiency (log10)": -0.0545}]}]}
